The inhibition is the relative decrease from the control value, in per cent.

Each structure is given as a SMILES string. The whole screen tested about 190,000 compounds, of which about 1,300 (0.68%) were called active. The full list was thinned out, with actives kept by preference. A number with no mark means an inactive call. Rule as the data show it: active = inhibition above about 50%; inactive = the rest.

Mannose-6-phosphate isomerase (Homo sapiens), sequence (P34949 whole entry, looked up): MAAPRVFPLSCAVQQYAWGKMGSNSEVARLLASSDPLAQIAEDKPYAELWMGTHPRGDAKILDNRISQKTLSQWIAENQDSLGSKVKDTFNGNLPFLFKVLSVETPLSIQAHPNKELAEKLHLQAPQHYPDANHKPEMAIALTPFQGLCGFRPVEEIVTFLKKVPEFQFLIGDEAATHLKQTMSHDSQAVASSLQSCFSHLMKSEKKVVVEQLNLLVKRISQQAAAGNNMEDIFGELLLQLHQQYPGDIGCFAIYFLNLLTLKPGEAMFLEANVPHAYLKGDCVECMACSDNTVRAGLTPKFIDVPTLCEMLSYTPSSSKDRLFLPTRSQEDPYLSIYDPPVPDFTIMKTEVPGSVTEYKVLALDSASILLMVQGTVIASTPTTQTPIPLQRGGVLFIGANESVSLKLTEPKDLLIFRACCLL

The test has as its target Mannose-6-phosphate isomerase (Homo sapiens) (UniProt P34949). The test can be described thus: human PMI inhibitors, high substrate, primary screen, biochemical, fluorescence intensity, high mannose 6-phosphate (AID 1220). Particulars: recombinant PMI enzyme, coupled fluorescence intensity; at 20 µM; active compounds read high.
Consider `Fc1ccc(CNC(=S)Nc2ccc(OC(F)F)cc2)cc1`, for which the inhibition was 5.2%.
`Cn1cccc1/C=N/NC(=O)C12CC3CC(CC(C3)C1)C2`: the inhibition was 2.4%.
For the compound `CCc1c(C(C)S(=O)(=O)c2ccc(C)cc2)[nH]c(=O)n1-c1ccc(OC(F)(F)F)cc1` (configuration not stated), the inhibition was -28.2%.
Consider `CCn1c2ccccc2c2nc3cc(C(=O)O)ccc3nc21`, for which the inhibition is 33.7%.
For `CCN=c1scc(C)n1/N=C/c1ccsc1`, the inhibition is 2.6%.
For the compound `Cc1cc(N2C(=O)CCC2=O)ccc1NC(=O)c1cccs1`, the inhibition is -1.9%.
`O=C(COC(=O)c1ccncc1)Nc1cc(Cl)ccc1Cl`: the inhibition was 93.2% (active).
Consider `CC1(C(=O)NC2CCCCCCC2)CCC(=O)N1CCN1CCOCC1` (configuration not stated), for which the inhibition was -8.6%.
`COc1cccc2c(=O)c(C/C=C(/C)Cl)c(C)[nH]c12`: the inhibition is 4.6%.
The figure for `C=CCn1c(COc2ccccc2F)nnc1SCC(=O)NC(=O)NCc1ccco1` is -4%.
Consider `C/C(CC(=O)Nc1cccc(Cl)c1Cl)=N\NC(=O)c1ccccc1C`, for which the inhibition was 2.3%.
For `Cc1ccc(C)n1-c1ccccc1N1CCCCC1`, the inhibition was -1.9%.
For the compound `Cc1ccc(-c2nc(N)sc2C)cc1`, the inhibition is -10.2%.
Turning to `CCOc1ccccc1CNc1ccc(O)cc1`, the inhibition is 59.4% (active).
Take `O=C(COC(=O)c1nc(Cl)ccc1Cl)Nc1ccc2c(c1)OCO2`: the inhibition was 8.3%.
`CCCCC1NC(=S)N(C2CCCCC2)C1=O` (configuration not stated): the inhibition was -7.2%.
Turning to `CCN(CC)C(=O)NC1CC2CCCC(C1)N2Cc1ccccc1` (configuration not stated), the inhibition was -8.6%.
Regarding `Cc1ccc(OCCn2c(Br)nc3c2c(=O)n(C)c(=O)n3C)cc1`, the inhibition was 52.7% (active).
As for `CC(C)C(=O)Nc1ccc(C(=O)N2CCCCCC2)cc1`, the inhibition was -8.1%.
Take `CCNC(=O)CC1C(=O)N(CC)C(=S)N1NC(=O)c1cccnc1` (configuration not stated): the inhibition was -4.7%.
For `CCN1C(=O)C(C)S/C1=N\S(=O)(=O)c1ccc(Cl)s1` (configuration not stated), the inhibition was -0.5%.
As to `Cc1oc(/N=C/c2cccc3ccccc23)c(C#N)c1C`, the inhibition was 20.1%.
In the case of `CCC(C)NS(=O)(=O)c1ccc(F)c(C(=O)Nc2c(F)cc(F)cc2Br)c1` (configuration not stated), the inhibition was -19.4%.
As to `Cc1ccccc1NC1=C/C(=N\S(=O)(=O)c2cccs2)c2ccccc2C1=O`, the inhibition is 17.2%.
With `Cc1cccc(COCC(CC(C)C)N2CCN(C(=O)c3ccc(C(F)(F)F)cc3)CCC2=O)c1` (configuration not stated), the inhibition was -9%.
Next, `Cc1ccc(-c2nnc(-c3ccccc3)c(-c3ccccc3)n2)cc1`: -0.5%.
`Clc1ccccc1OCc1nnc(-c2ccccc2Br)o1`: the inhibition is 5.6%.

The record behind these values is PubChem BioAssay AID1220 (Sanford-Burnham Center for Chemical Genomics, 2008).
